BoNT-A LC inh2 = BoNT A light chain protease inhibition. inhibition, % at 10 µM. AID 588499. multiplex microsphere protease substrate cleavage, flow cytometry. 0.17% of 360,000 active; also: plate controls were buffer without enzyme for full effect and enzyme alone for no effect
SSB-PriA inh = inhibitors of Klebsiella pneumoniae PriA binding to SSB C-terminal tail | AlphaScreen SSBct-PriA binding, biotinylated peptide | inhibition, % at 33 µM | 0.6% of 430,000 active | AID 1272365; in the data active = inhibition mostly above about 37%, no sharp cut-off; inactive = mostly below about 20%;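 also: plate controls were negative control peptide for no effect and reference peptide for full effect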
BoNT-F LC inh = BoNT F light chain protease inhibition. inhibition, % at 10 µM. AID 588497. 0.22% of 360,000 active. Multiplex microsphere protease cleavage assay, flow cytometry; in the data active = inhibition above about 35%, passing the limit was not always enough; inconclusive = no clear call, values can overlap the other calls; also: plate controls were buffer without enzyme for full effect and enzyme alone for no effect
Bead autofluor = counter-screen for toxin protease inhibitors: compound fluorescence; compound autofluorescence counterscreen, microsphere flow cytometry; hits give high values; fluorescence intensity (test concentration not listed); AID 624483; 3.1% of 360,000 active; in the data active = fluorescence intensity above about 16000; inconclusive = no clear call, values can overlap the other calls
Anthrax LF prot = blocks Bacillus anthracis lethal factor protease; inhibition, % at 10 µM; AID 588501; multiplex microsphere protease cleavage assay, LF; 0.12% of 360,000 active; P15917; also: plate controls were buffer without enzyme for full effect and enzyme alone for no effect
* hit, by the source's call; ? = inconclusive; · = not tested or not shown; ! = not active in a repeat. An excerpt weighted towards active compounds, which were near 3.1% of everything screened. Rule as the data show it, unless noted: active = inhibition above about 30%; inconclusive = no clear call, values can overlap the other calls; inactive = below that.

SMILES | BoNT-A LC inh2 | SSB-PriA inh | BoNT-F LC inh | Bead autofluor | Anthrax LF prot
COc1ccc(Oc2nc3ccccc3n(C)c2=O)cc1 | 0 | 1 | -2 | 16246* | -2
COC(=O)c1ccc(NC(=O)C(=O)NCc2ccsc2)cc1 | · | -2 | · | · | ·
O=C(CN1C(=O)c2ccccc2S1(=O)=O)N1CCCCC1 | -3 | 2 | -7 | 3004 | 20
Cc1cc(C)c(C(=O)/C=C/c2ccc(C(C)C)cc2)c(=O)[nH]1 | 5 | 3 | 5 | 17863* | -1
O=C(COc1ccccc1)Nc1ccc(-c2nnc(-c3ccco3)o2)cc1 | 0 | -1 | 6 | 2413 | 0
Cc1ccc(NC(=O)CCC2CC(C)(C)OC2=O)cc1 (configuration not stated) | 0 | -10 | -4 | 4564 | -2
O=C(Nc1ccc(Cl)cc1)N1CCSc2ccccc21 | 1 | -1 | -1 | 23243* | 0
CCOC(=O)N1CCC(NC(=O)[C@H]2CCCN(c3ccc(-n4cncn4)nn3)C2)CC1 | · | 5 | · | · | ·
CCNC(=O)NC(=O)C(C)OC(=O)c1oc2ccc(OC)cc2c1C (configuration not stated) | 4 | -13 | 4 | 21371* | -21
CN1CCc2cc(C(CNC(=O)NCc3ccccc3)N3CCCC3)ccc21 (configuration not stated) | · | 21 | · | · | ·
N#Cc1nc(Cc2ccccc2)oc1NCc1ccccc1Cl | 0 | 40* | -3 | 3364 | -4
CC(=O)OCc1c(C(F)(F)F)nn(C)c1Sc1ccccc1 | 1 | -23 | 1 | 19824* | -2
CC(CCc1ccccc1)NC(=O)Nc1c[nH]c2ccccc12 (configuration not stated) | · | 39* | · | · | ·
CCN1C(=O)C2(C(=C(O)c3ccc4c(c3)OCCO4)C(=O)C(=O)N2CCCOC)c2ccccc21 (configuration not stated) | · | -11 | · | · | ·
Cc1nn(C(C)c2n[nH]c(=S)n2-c2cccc(Cl)c2)c(C)c1[N+](=O)[O-] (configuration not stated) | 4 | -4 | 3 | 18732* | -8
Cc1cc(C)c2sc(N(CCCN(C)C)C(=O)c3ccc(S(=O)(=O)N(C)C4CCCCC4)cc3)nc2c1 | · | 40*! | · | · | ·
Cc1ccc(-c2nnc3c4ccccc4c(C)nn23)cc1S(=O)(=O)N1CCN(CCO)CC1 | 0 | -14 | -9 | 3215 | -3
CCOc1ccc2nc(N3CCCCCC3)sc2c1 | 0 | -19 | -4 | 16527* | -4
Cc1nnc(NC(=O)CSc2ncnc3scc(-c4ccccc4)c23)s1 | ? | -15 | 4 | 21836* | -2
O=C(Cc1cccs1)Nc1ccc(S(=O)(=O)N2CCCCC2)cc1 | 0 | -10 | ? | 4192 | 6
Cc1ccnc(N)n1 | · | -14 | · | · | ·
Cc1c(C(=O)NCCn2nc(-c3ccsc3)cc2C2CC2)cnn1-c1ccccc1 | · | -7 | · | · | ·
Cc1cc(C(=O)NCCn2nc(C(F)(F)F)n(C)c2=O)c(C)o1 | · | -10 | · | · | ·
CCOc1ccc(/C=N/NC(=S)Nc2c(C)cccc2C)cc1 | -1 | · | -8 | 2990 | 0
COc1ccc(Cc2cc(NCc3ccccc3)c3ncn(C(C)C)c3c2)cc1 | 0 | 66* | 5 | 3928 | -2
SMILES | BoNT-A LC inh2 | SSB-PriA inh | BoNT-F LC inh | Bead autofluor | Anthrax LF prot
CC1=C(C(=O)c2ccccc2)C(c2cn(-c3ccccc3)nc2-c2ccc(Cl)cc2)NC(=S)N1 (configuration not stated) | 2 | 12 | -2 | 19559* | -5
N#Cc1nc(-c2ccc(F)cc2)oc1N1CCCCCC1 | · | 112* | · | · | ·
COc1cccc2c1OCCC2=NNC(=O)COc1ccc(C)cc1 | · | -15 | · | · | ·
CCCNC(=O)c1noc2c1CCc1ccccc1-2 | 0 | -22 | -1 | 5949 | -3
Cc1c(C(=O)Nc2ccncc2)oc2c1C(=O)CC(C)(C)C2 | ? | 1 | 5 | 19786* | 1
CC(=O)Nc1ccc(NC(=O)CSc2ccc3nnc(-c4ccccn4)n3n2)cc1 | -1 | 39* | 0 | 5197 | -3
Cc1ccc([N+](=O)[O-])cc1NC(=S)NC(=O)CC(C)(C)C | 2 | -2 | 1 | 19100* | 1
O=C(CSc1ccc2nnc(CCNC(=O)c3ccccc3)n2n1)NC[C@H]1CCCO1 | · | -4 | · | · | ·
CC(C)CO/C(=N/S(=O)(=O)c1ccccc1)c1ccccc1 | -1 | · | -3 | 21474* | -3
O=C(N1CCc2oncc2C1)C1(c2ccc(Cl)cc2)CCCC1 | · | -6 | · | · | ·
N#Cc1c(N)nc2c(c1-c1ccncc1)CCCCCC2 | -1 | -1 | -2 | 23466* | -3
COc1ccc2cc(-c3csc(NC(=O)CN4C(=O)c5ccccc5C4=O)n3)oc2c1 | · | -5 | · | · | ·

From PubChem
